Measurements from PubChem BioAssay (NCI).
About 79,000 compounds went through this panel and 15% of them were active in at least one assay; those are over-represented in the sample as a whole. Activity calls are given as the source filed them. No stated cut-off is given here; in the data, active means growth inhibition above about 70%; inactive means the rest.

How the values were obtained:
[1] = NCI Yeast Anticancer Drug Screen. Data for the rad52 strain (AID 147);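 further: 0% = growth of vehicle-treated control cultures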; conditions: S. cerevisiae rad52 mutant growth inhibition, stronger effect = higher value
Procedure, shortened: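 Screen used a yeast mutant impaired in DNA repair. After compound exposure, growth was measured. Values reflect inhibition compared with vehicle-treated cells.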

[2] = NCI Yeast Anticancer Drug Screen. Data for the wt1 strain (AID 149);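 further: 0% = growth of vehicle-treated wt1 cultures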; conditions: S. cerevisiae wt1 strain (SPY 50644) growth inhibition, stronger effect = higher value
Procedure, shortened: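 Each compound is tested on wt1 yeast and the loss of growth versus vehicle gives the inhibition value.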

[3] = NCI Yeast Anticancer Drug Screen. Data for the rad50EPP+ strain (AID 151);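 further: 0% = growth of vehicle-treated control cultures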; conditions: S. cerevisiae rad50 mutant strain, stronger effect = higher value
Procedure, shortened: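 Exposing the rad50EPP+ strain to each compound, growth was compared with vehicle-only cultures to give inhibition.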

[4] = NCI Yeast Anticancer Drug Screen. Data for the mgt1 strain (AID 153); conditions: S. cerevisiae mgt1 mutant growth inhibition, stronger effect = higher value
Procedure, shortened: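 Genetically defined yeast (mgt1) treated with compound; inhibition of growth expressed against vehicle-treated controls.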

[5] = NCI Yeast Anticancer Drug Screen. Data for the rad50 strain (AID 155);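 further: 0% = growth of vehicle-only cultures of the same strain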; conditions: S. cerevisiae rad50 strain growth inhibition, stronger effect = higher value
Procedure, shortened: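 Vehicle-treated cultures provide the reference for the growth inhibition reported for compound-exposed, repair-deficient yeast.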

[6] = NCI Yeast Anticancer Drug Screen. Data for the mec2-1 strain (AID 157); conditions: S. cerevisiae mec2-1 strain, stronger effect = higher value
Procedure, shortened: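 Readout is yeast growth inhibition, normalised to vehicle-treated controls, in the mec2-1 strain exposed to compound.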

[7] = NCI Yeast Anticancer Drug Screen. Data for the rad14 strain (AID 159);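 further: 0% = growth of vehicle-treated control cultures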; conditions: S. cerevisiae rad14 strain growth inhibition, stronger effect = higher value
Procedure, shortened: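 Inhibition of growth is reported for a repair-deficient yeast mutant following compound treatment, calculated relative to cultures that received vehicle.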

[8] = NCI Yeast Anticancer Drug Screen. Data for the sgs1 mgt1 strain (AID 161);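 further: 0% = growth of cultures given vehicle only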; conditions: S. cerevisiae sgs1 mgt1 strain, stronger effect = higher value
Procedure, shortened: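 Percent growth inhibition was derived by comparing compound-exposed mutant yeast with vehicle-exposed cultures. The strain carries alterations in DNA damage repair.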

[9] = NCI Yeast Anticancer Drug Screen. Data for the CLN2oe strain (AID 163);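 further: 0% = growth of vehicle-only control cultures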; conditions: S. cerevisiae CLN2oe strain, stronger effect = higher value
Procedure, shortened: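 Values reflect how much compound exposure reduced yeast growth, referenced to vehicle-exposed cells. Assay organism is a strain with a defined genetic change affecting cell-cycle control.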

[10] = NCI Yeast Anticancer Drug Screen. Data for the cln2 rad14 strain (AID 165);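 further: 0% = growth equal to vehicle treated cultures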; conditions: S. cerevisiae cln2 rad14 strain, stronger effect = higher value
Procedure, shortened: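 Relative to vehicle controls, growth inhibition of compound-treated cln2 rad14 yeast was recorded.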

[11] = NCI Yeast Anticancer Drug Screen. Data for the bub3 strain (AID 167); conditions: S. cerevisiae bub3 mutant strain, stronger effect = higher value
Procedure, shortened: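 Mutant yeast screening strain plus compound; vehicle-treated cultures serve as the 0% inhibition reference.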

[12] = NCI Yeast Anticancer Drug Screen. Data for the wt2 strain (AID 169); conditions: S. cerevisiae wt2 strain growth inhibition, stronger effect = higher value
Procedure, shortened: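 Values express reduction in yeast growth under compound treatment, referenced to vehicle-treated cells.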

[13] = NCI Yeast Anticancer Drug Screen. Data for the mlh1 strain (AID 171);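 further: 0% = growth of vehicle-treated control cultures of the same strain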; conditions: S. cerevisiae mlh1 strain growth inhibition, stronger effect = higher value
Procedure, shortened: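 Steps: expose the defined-mutant yeast strain to compound; expose a parallel culture to vehicle; measure growth; express compound effect as inhibition relative to the vehicle culture.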

[14] = NCI Yeast Anticancer Drug Screen. Data for the sgs1 strain (AID 173);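 further: 0% = growth of vehicle-only control cultures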; conditions: S. cerevisiae sgs1 mutant, stronger effect = higher value
Procedure, shortened: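 Treat defined-mutant yeast with compound; measure growth; calculate inhibition relative to vehicle-treated cells.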

[15] = NCI Yeast Anticancer Drug Screen. Data for the mlh1 rad18 strain (AID 175); conditions: S. cerevisiae mlh1 rad18 strain growth inhibition, stronger effect = higher value
Procedure, shortened: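 Test agents were incubated with a yeast strain of defined genotype (DNA damage repair defect). Inhibition of growth was derived by comparison with vehicle-exposed cultures.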

[16] = NCI Yeast Anticancer Drug Screen. Data for the rad18 strain (AID 177); conditions: S. cerevisiae rad18 mutant growth inhibition, stronger effect = higher value
Procedure, shortened: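 A genetically defined yeast mutant impaired in DNA damage repair was treated with test compounds, then its growth was measured against cultures receiving vehicle alone.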

[17] = at 5.0 µM (retest, dose inferred, filed as 0.5)
[18] = at 50.0 µM (retest, dose inferred, filed as 5.0)

Measured: growth inhibition

Cc1c(C(=O)C(=O)c2ccccc2)c(C)c(C(=O)C(=O)c2ccccc2)c(C)c1C(=O)C(=O)c1ccccc1
inactive: [1]; at 1.2 µM -4% | [1]; at 3.7 µM -5% | [1]; at 11.0 µM -7% | [1]; at 33.0 µM -17% | [1]; at 100.0 µM -14% | [2]; at 1.2 µM 0% | [2]; at 3.7 µM 1% | [2]; at 11.0 µM -1% | [2]; at 33.0 µM -4% | [2]; at 100.0 µM -5% | [3]; at 1.2 µM 0% | [3]; at 3.7 µM -1% | [3]; at 11.0 µM -3% | [3]; at 33.0 µM -5% | [3]; at 100.0 µM -17% | [4]; at 1.2 µM -2% | [4]; at 3.7 µM -2% | [4]; at 11.0 µM -5% | [4]; at 33.0 µM -21% | [4]; at 100.0 µM -9% | [5]; at 1.2 µM -11% | [5]; at 3.7 µM -21% | [5]; [17] 11% | [5]; at 11.0 µM -29% | [5]; at 33.0 µM -12% | [5]; at 50.0 µM 54.1% | [5]; at 100.0 µM -19% | [6]; at 1.2 µM -2% | [6]; at 3.7 µM 1% | [6]; [17] 18% | [6]; at 11.0 µM -1% | [6]; at 33.0 µM -3% | [6]; at 50.0 µM 61.4% | [6]; at 100.0 µM -11% | [7]; at 1.2 µM -2% | [7]; at 3.7 µM -3% | [7]; at 11.0 µM -4% | [7]; at 33.0 µM -8% | [7]; at 100.0 µM -13% | [8]; [17] -5% | [9]; at 1.2 µM 1% | [9]; at 3.7 µM -5% | [9]; at 11.0 µM -5% | [9]; at 33.0 µM -10% | [9]; at 100.0 µM -13% | [10]; at 50.0 µM 63.1% | [11]; at 1.2 µM -2% | [11]; at 3.7 µM 0% | [11]; at 11.0 µM -2% | [11]; at 33.0 µM -8% | [11]; at 50.0 µM 56.4% | [11]; at 100.0 µM -16% | [12]; at 1.2 µM -3% | [12]; at 3.7 µM -1% | [12]; at 11.0 µM -4% | [12]; at 33.0 µM -6% | [12]; at 100.0 µM -10% | [13]; at 1.2 µM 1% | [13]; at 3.7 µM 1% | [13]; at 11.0 µM 1% | [13]; at 33.0 µM -3% | [13]; at 100.0 µM -8% | [14]; at 1.2 µM 0% | [14]; at 3.7 µM 0% | [14]; at 11.0 µM -4% | [14]; at 33.0 µM -5% | [14]; at 100.0 µM -13% | [15]; [17] 9% | [16]; at 1.2 µM -3% | [16]; at 3.7 µM -4% | [16]; at 11.0 µM -6% | [16]; at 33.0 µM -13% | [16]; at 100.0 µM -20%
active: [5]; [18] 86% | [6]; [18] 90% | [8]; [18] 86% | [8]; at 50.0 µM 75.7% | [10]; [17] 94% | [10]; [18] 84% | [11]; [17] 97% | [11]; [18] 91% | [15]; [18] 87% | [15]; at 50.0 µM 72.5%

COc1cc(C(=O)/C=C/c2ccccc2O)ccc1O
inactive: [1]; at 1.2 µM -11% | [1]; at 3.7 µM 55% | [2]; at 1.2 µM -11% | [3]; at 1.2 µM 11% | [4]; at 1.2 µM 9% | [5]; at 1.2 µM 10% | [5]; at 3.7 µM 32% | [5]; [17] 33% | [6]; at 1.2 µM -7%
active: [1]; at 11.0 µM 98% | [1]; at 33.0 µM 98% | [1]; at 100.0 µM 98% | [2]; at 3.7 µM 73% | [2]; at 11.0 µM 98% | [2]; at 33.0 µM 99% | [2]; at 100.0 µM 98% | [3]; at 3.7 µM 89% | [3]; at 11.0 µM 99% | [3]; at 33.0 µM 99% | [3]; at 100.0 µM 98% | [4]; at 3.7 µM 84% | [4]; at 11.0 µM 98% | [4]; at 33.0 µM 99% | [4]; at 100.0 µM 98% | [5]; at 11.0 µM 98% | [5]; at 33.0 µM 98% | [5]; [18] 98% | [5]; at 50.0 µM 93.2% | [5]; at 100.0 µM 98% | [6]; at 3.7 µM 78%
